Measured values: PubChem BioAssay (NCI)
This is part of a sample that, as a whole, favours compounds with a hit. Of some 79,000 tested, about 15% had one in any assay. Unmarked numbers belong to inactive results. Calls of active or inactive are those of the source. Cut-off read from the data, not from the text of the source: active = growth inhibition above about 70%; inactive = the rest.

Key:
[1] = NCI Yeast Anticancer Drug Screen. Data for the rad50 strain (AID 155);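 note: 0% = growth of vehicle-only cultures of the same strain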; details: S. cerevisiae rad50 strain growth inhibition, hits give high values
Summary of the method: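 Cells are treated with compound, grown, and their growth is then scored against vehicle-only cultures of the same repair-deficient yeast strain.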

[2] = NCI Yeast Anticancer Drug Screen. Data for the mec2-1 strain (AID 157); details: S. cerevisiae mec2-1 strain, hits give high values
Summary of the method: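 Mutant yeast (mec2-1) grown with compound; growth inhibition relative to vehicle control reported.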

[3] = NCI Yeast Anticancer Drug Screen. Data for the sgs1 mgt1 strain (AID 161);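 note: 0% = growth of cultures given vehicle only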; details: S. cerevisiae sgs1 mgt1 strain, hits give high values
Summary of the method: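 Compounds are added to genetically altered yeast, and growth is compared with cultures given vehicle alone to give percent inhibition.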

[4] = NCI Yeast Anticancer Drug Screen. Data for the cln2 rad14 strain (AID 165);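 note: 0% = growth equal to vehicle treated cultures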; details: S. cerevisiae cln2 rad14 strain, hits give high values
Summary of the method: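 Readout is yeast growth inhibition versus vehicle-treated controls, using a strain with cln2 and rad14 alterations exposed to compound.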

[5] = NCI Yeast Anticancer Drug Screen. Data for the bub3 strain (AID 167); details: S. cerevisiae bub3 mutant strain, hits give high values
Summary of the method: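 Part of a panel of yeast mutants defective in DNA damage repair or cell cycle regulation. Each strain is grown with compound, and inhibition is calculated relative to solvent-treated cultures.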

[6] = NCI Yeast Anticancer Drug Screen. Data for the mlh1 rad18 strain (AID 175); details: S. cerevisiae mlh1 rad18 strain growth inhibition, hits give high values
Summary of the method: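 Genetically defined yeast (DNA repair-deficient) exposed to compounds; growth inhibition determined relative to vehicle.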

[7] = at 5.0 µM (retest, dose inferred, filed as 0.5)
[8] = at 50.0 µM (retest, dose inferred, filed as 5.0)

| SMILES | growth inhibition [1, 7] | growth inhibition [1, 8] | growth inhibition ([1]; at 50.0 µM) | growth inhibition [2, 7] | growth inhibition [2, 8] | growth inhibition ([2]; at 50.0 µM) | growth inhibition [3, 7] | growth inhibition [3, 8] | growth inhibition ([3]; at 50.0 µM) | growth inhibition [4, 7] | growth inhibition [4, 8] | growth inhibition ([4]; at 50.0 µM) | growth inhibition [5, 7] | growth inhibition [5, 8] | growth inhibition ([5]; at 50.0 µM) | growth inhibition [6, 7] | growth inhibition [6, 8] | growth inhibition ([6]; at 50.0 µM) |
| --- | --- | --- | --- | --- | --- | --- | --- | --- | --- | --- | --- | --- | --- | --- | --- | --- | --- | --- |
| Brc1cc2c(c(Br)c1Br)C(Br)(Br)C(c1ccccc1)=N2 | 6% | 80% (active) | 73.3% (active) | 10% | 85% (active) | 58.1% | 25% | 85% (active) | 78.6% (active) | 3% | 32% | 60.4% | 1% | 90% (active) | 27.6% | 13% | 89% (active) | 75.3% (active) |
| COc1cc(C(c2cc3c(cc2O)OCO3)N2CCN(C(c3cc(OC)c(OC)c(OC)c3)c3cc4c(cc3O)OCO4)CC2)cc(OC)c1OC (configuration not stated) | -2% | 69% | 23.6% | -1% | 74% (active) | 32.9% | -5% | 88% (active) | 28.6% | -6% | 93% (active) | -35% | -2% | 91% (active) | 6.55% | 2% | 86% (active) | 64.1% |
| CCc1cccc(CC)c1N=Nc1c(N)nc(N)[nH]c1=O | -11% | -6% | -4.8% | -23% | -9% | -32% | -11% | 6% | 39.8% | 0% | 2% | -21% | -2% | -3% | -19.8% | 8% | -30% | -11.7% |
| COCc1ccc([N+](=O)[O-])o1 | 17% | 89% (active) | 71.5% (active) | 1% | 35% | 21.6% | 11% | 76% (active) | 78.7% (active) | 6% | 24% | 7.65% | 2% | 36% | 1.2% | 17% | 84% (active) | 66.2% |
| CC(=O)/C(=C\c1ccco1)C(=O)Nc1ccccc1 | 2% | 23% | 73.1% (active) | 0% | 21% | 48.2% | 13% | 26% | 80.2% (active) | 6% | 23% | 92.4% (active) | -4% | 58% | 91.2% (active) | 6% | 37% | 94.7% (active) |
| FC(F)(F)c1[nH]nc(-c2cccs2)c1N=NN1CCOCC1 | 98% (active) | 98% (active) | 98% (active) | 100% (active) | 99% (active) | 99.2% (active) | 100% (active) | 99% (active) | 97.2% (active) | 99% (active) | 99% (active) | 98.6% (active) | 100% (active) | 99% (active) | 98.6% (active) | 100% (active) | 99% (active) | 98% (active) |
| CC[N-]c1nncs1.CC[N-]c1nncs1.CC[N-]c1nncs1.CC[N-]c1nncs1.[Cl][Rh][Cl] | -8% | 95% (active) | 97.7% (active) | 43% | 74% (active) | 97.8% (active) | 11% | 93% (active) | 98.5% (active) | 0% | 77% (active) | 91% (active) | -4% | 77% (active) | 95.6% (active) | 15% | 95% (active) | 97.6% (active) |
| OC(C(=Nc1ccccc1)c1ccccc1)c1ccccc1 (configuration not stated) | 50% | 96% (active) | 98.7% (active) | 11% | 99% (active) | 98.6% (active) | 1% | 98% (active) | 99.2% (active) | -3% | 98% (active) | 98.8% (active) | 15% | 98% (active) | 97.8% (active) | 39% | 99% (active) | 99.1% (active) |
| CCCCCCCCCCCCCCOS(=O)(=O)O | 26% | 99% (active) | 99.5% (active) | -27% | 73% (active) | 99.7% (active) | -1% | 100% (active) | 99.6% (active) | 8% | 61% | 99.6% (active) | -9% | 35% | 99.7% (active) | 12% | 98% (active) | 99.5% (active) |
| COC(=O)c1ccccc1C=C(c1ccc([N+](=O)[O-])cc1)c1ccc([N+](=O)[O-])cc1 | 4% | 94% (active) | 93.2% (active) | -2% | 99% (active) | 95.8% (active) | 4% | 98% (active) | 96.5% (active) | -11% | 97% (active) | 95.1% (active) | -2% | 98% (active) | 94.6% (active) | 28% | 97% (active) | 96% (active) |
| CCCCC(/C=N\NC(=O)c1ccc[n+](C)c1)=C/c1ccccc1 | 18% | 1% | 88.3% (active) | 1% | -3% | 95.4% (active) | -6% | -3% | 88.7% (active) | -2% | -5% | 18.5% | -4% | -7% | 94.5% (active) | -1% | 16% | 90.6% (active) |
| CCC1(CC)COC(C)(C(=O)O)OC1 | -155% | -176% | 56.9% | -50% | -62% | 11.1% | -68% | -69% | -2.95% | -51% | -77% | -41.4% | -65% | -71% | 6.2% | -127% | -168% | -6.2% |
| O=C(Nc1ccc(F)c(Cl)c1)Oc1ccc(Br)cc1Br | 10% | 52% | 38.1% | 5% | 50% | 56.8% | -2% | 66% | 65.8% | -5% | 6% | 11.3% | -2% | 11% | 15.5% | -3% | 80% (active) | 89.5% (active) |
| CC(C)c1cc(O)c(C(C)(C)C)cc1Cl | -1% | 15% | 74.5% (active) | 2% | 38% | 77.2% (active) | -1% | 24% | 77.3% (active) | 4% | 45% | 72.5% (active) | -11% | 30% | 76.6% (active) | 3% | 47% | 86.8% (active) |
| COc1ccc(-c2[nH]c(-c3ccc(OC)cc3)c(-c3ccccn3)c2-c2ccccn2)cc1 | -4% | 16% | 80.7% (active) | -16% | 18% | 91.7% (active) | 0% | 25% | 95.4% (active) | 7% | 27% | 69.5% | 4% | -7% | 83.5% (active) | -19% | 11% | 94.7% (active) |
| N#C/C(=C/c1cc(I)cc(I)c1O)C(N)=O | 42% | 87% (active) | 79.8% (active) | 39% | 92% (active) | 58.6% | 69% | 97% (active) | 78.8% (active) | 41% | 90% (active) | 61.2% | 44% | 96% (active) | 80.2% (active) | 66% | 97% (active) | 71.2% (active) |
| CC(Br)C(=O)c1ccc2cc(Cl)c3ccccc3c2c1 (configuration not stated) | -2% | 99% (active) | -10.3% | 5% | 99% (active) | 31.4% | 7% | 99% (active) | 46.3% | -4% | 99% (active) | -16.8% | 0% | 99% (active) | 67.8% | 7% | 99% (active) | 39.1% |
| COC(=O)c1c(COC(=O)NC(C)C)c2n(c1C)CS(=O)(=O)C2 | -38% | -8% | 97.3% (active) | 3% | 5% | 98.5% (active) | -3% | 31% | 98.4% (active) | -6% | -20% | 98% (active) | -18% | 3% | 97% (active) | -35% | -32% | 97.7% (active) |
| O=C(Nc1ncnc2c1ncn2C1CC(O)C(CO)O1)c1ccccc1 (configuration not stated) | 1% | 1% | -2.25% | -2% | 0% | -11.3% | -1% | 1% | -0.05% | -6% | -2% | -23.9% | -2% | -1% | 54.1% | -4% | 4% | -17.8% |
